Only some compounds are listed: those with a hit (about 15% of all), similar ones and a draw of the others.
VP16 counter: counter-screen for ROR gamma inhibitors: Gal4-VP16 reporter. Drosophila S2 Gal4-VP16 UAS-luciferase, luminescence, 20 h. Potency, µM (highest dose often 53.6 µM), inactives show top-dose activity, negative = inhibition, most hits filed as inhibitors. actives 3.5% (n = 310,000). AID 2546;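 note: Gal4-VP16 expression switched on by copper sulfate through the metallothionein promoter; nearly all actives have a fitted effect of over 50% in size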
RORg inh: inhibitors of mouse ROR gamma transcriptional activity; P51450; Drosophila S2 Gal4-RORgamma UAS-luciferase reporter, 20 h; Potency, µM (highest dose often 53.6 µM), inactives show at the top dose activity change, negative = inhibition, hits mostly inhibitors; actives 5.4% (n = 310,000); AID 2551; note: nearly all actives have a fitted effect of over 60% in size
Target sequence (P51450 whole entry, looked up, the tested form may be a part): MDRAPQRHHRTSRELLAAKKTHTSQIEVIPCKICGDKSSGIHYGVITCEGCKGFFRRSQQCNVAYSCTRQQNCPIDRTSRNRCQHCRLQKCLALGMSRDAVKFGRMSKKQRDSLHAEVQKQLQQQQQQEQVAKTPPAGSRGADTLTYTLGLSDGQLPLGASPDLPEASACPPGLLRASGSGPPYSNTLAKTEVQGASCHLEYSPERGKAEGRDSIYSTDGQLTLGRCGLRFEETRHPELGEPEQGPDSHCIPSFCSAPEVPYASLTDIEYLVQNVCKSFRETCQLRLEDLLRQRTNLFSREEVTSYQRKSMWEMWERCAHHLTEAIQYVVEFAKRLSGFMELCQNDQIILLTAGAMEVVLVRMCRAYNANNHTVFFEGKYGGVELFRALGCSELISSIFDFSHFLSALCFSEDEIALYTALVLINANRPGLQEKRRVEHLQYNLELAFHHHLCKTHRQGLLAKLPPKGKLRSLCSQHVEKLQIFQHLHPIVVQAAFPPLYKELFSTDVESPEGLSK
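ROR gamma transcriptional activity was tracked as Gal4-UAS luciferase output in stably transfected Drosophila Schneider cells, with compound added 1 hr before 700 uM copper sulfate induction and a 20 hr ambient-temperature incubation.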
DT40 TDP1 CPT: growth inhibition of DT40 Tdp1-/-;hTDP1 cells with camptothecin (screen for TDP1 inhibitors); Potency, µM (titrated, usually from 46.2 µM), for the others: at the highest dose activity change, negative = growth inhibition, usual class: inhibitors; chicken DT40 Tdp1-/-;hTDP1 cells + 20 nM CPT, ATP luminescence, 48 h; actives 12% (n = 420,000); note: nearly all actives have a fitted effect of over 55% in size
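Chicken DT40 Tdp1-/- cells stably complemented with human TDP1 were seeded at 400 cells/well in medium containing 20 nM camptothecin, exposed to pin-transferred compounds, and grown at 37 °C for at least 48 hr. Viability was read as ATP luminescence.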
12-LOX inh: ALOX12 (human) lipoxygenase inhibition | P18054 | purified 12hLO, xylenol orange hydroperoxide absorbance | Potency, µM (highest dose often 108 µM), for inactives: top-dose activity change, negative = inhibition, usual class: inhibitors | actives 1.1% (n = 580,000)
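Purified human 12hLO (150 nM final) in 25 mM Hepes, 0.01% Triton X-100, pH 7.0 was preincubated 15 min at room temperature with compound. Then 40 uM arachidonic acid was added, 30 min. Hydroperoxide was read by Fe-XO absorbance ratio 573/405 nm.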
DT40 TDP1 no CPT: qHTS for Inhibitors of human tyrosyl-DNA phosphodiesterase 1 (TDP1): qHTS in cells in absence of CPT; DT40 Tdp1-/- hTDP1 cells, no CPT, ATP luminescence, 48 h; Potency, µM (titrated, usually from 46.2 µM), for inactives: at the top dose activity change, negative = growth inhibition, most hits filed as inhibitors; actives 15% (n = 420,000); AID 686978, 2013; note: nearly all actives have a fitted effect of over 55% in size
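Chicken DT40 Tdp1-/- cells complemented with human TDP1, screened without camptothecin (DMSO vehicle only), 400 cells/well. Compounds pin-transferred, cells incubated at 37 °C for at least 48 hr. Growth read as ATP-dependent luminescence (CellTiter-Glo, 30 min at RT).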
ELG1 repair inh: inhibitors of ELG1-dependent DNA repair in HEK293T cells | HEK293T ELG1-luciferase reporter, luminescence, 16 h; DNA damage induced by 5-fluorouridine | Potency, µM (series often up to 46.1 µM), without a hit: at the highest dose activity change, negative = inhibition, usual class: inhibitors | actives 2.3% (n = 330,000); note: nearly all actives have a fitted effect of over 55% in size
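Quantitative HTS, concentration-response format. 2,000 cells/well co-treated with 5-fluorouridine and compound, 16 hr in 5% CO2 at 37 °C; ONE-Glo luminescence read after 30 min.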
* hit, by the source's call; ? = inconclusive; . = no result given; ! = a repeat was not active; [ ] = remark or other dose. Calls come from the whole dose curve; as a rule, active = well fitted curve in the direction sought with a large enough effect; inconclusive = small, poorly fitted or top-dose-only effect, or another doubt; inactive = no such curve, though single readings can be large; an effect the other way counts as inactive or inconclusive. % is set by controls: 0 for no effect and ±100 for the full control effect; potency is the fitted concentration of half-maximal effect.

SMILES	VP16 counter	RORg inh	DT40 TDP1 CPT	12-LOX inh	DT40 TDP1 no CPT	ELG1 repair inh
COC(=O)c1sccc1NC(=O)Nc1cccc(C)c1	-6%	18%	0%	-15%	1%	12%
CCOc1ccc(-c2n[nH]c(C)c2-c2ccccc2OC)c(O)c1	?	2µM*	13µM*	39%	?	?
COc1ccc(/C=C/C(=O)N2CCN(S(=O)(=O)c3ccccc3)CC2)cc1OC	-10%	18%	-7%	176%	?	-1%
Cc1ccc(Nc2cc(C)nc3nc(Cc4ccc(Cl)cc4)nn23)cc1	.	.	18µM*	-2%	15µM*	.
Cc1cc(C)c(C#N)c(SCC(=O)Nc2ccccc2C#N)n1	.	.	.	0%	.	.
CCCOc1cccc(-c2cc(C(=O)NN)c3ccccc3n2)c1	?	11µM*	9.2µM*	-19%	10µM*	-20%
CC(C)[C@@H](C(N)=O)N1CC[C@H]2CN(C(=O)Nc3ccccc3)CC[C@H]2CC1=O	.	.	.	6%[176 µM]	.	.
CCn1cc(-c2cc(C(=O)OC)c3ccccc3n2)c(C)n1	.	.	.	28%	.	.
C=C(C)Cn1c(Br)nc2c1c(=O)[nH]c(=O)n2C	.	.	.	5%	.	.
Cc1ccccc1CNC[C@H]1Cn2ccnc2CO1	.	.	.	56%[176 µM]	.	.
COc1ccc(/C=C/C(=O)c2ccc(O)cc2O)cc1	?	0.04µM*	?	.	?	.
O=C1N/C(=N/N=C/c2ccccc2O)SC1Cc1ccc(F)cc1 (stereo not drawn)	8.9µM*	2.8µM*	0.18µM*	29%	0.029µM*	?
Cc1cc(C(C)(C)C)oc1C(=O)N(CC(=O)NC1CCCC1)c1ccc(F)cc1	-12%[0.365 µM]	6%	?	-15%	16µM*	0%
CCCC(=O)Nc1oc2c(C)cccc2c(=O)c1-c1ccc(OC)c(OC)c1	.	.	.	-4%	.	.
CCN1CCN(c2ccc(S(=O)(=O)N3CCCCC3)cc2NC(=O)c2ccc([N+](=O)[O-])o2)CC1	.	.	8.2µM*	?	7.3µM*	?
O=C(Nc1ccncn1)[C@@H]1C[C@@H](c2cccc(C(F)(F)F)c2)N(CC2CCOCC2)C1	.	.	.	-11%[176 µM]	.	.
O=C(CCCc1ccccc1)Nc1ccnn1C1CCN(Cc2ccccc2)CC1	12%	1%	?	-15%	?	-12%
Cc1cccc(-n2nc(-c3c(C)nc4scc(CC(=O)NC5CCCCC5)n4c3=O)cc2C)c1C	.	.	.	22%	.	.
Cc1ccc([C@H]2C[C@@H](O)[C@H](n3cc(-c4ccc(F)cc4)nn3)CN2C(=O)C2CCCCC2)cc1	.	.	?	71%	23µM*	.
Nc1nc(CSC(=S)N2CCCCC2)nc(Nc2ccccc2)n1	-15%	?	?	-25%	?	?
CCC(=O)N1CCN(c2ccc(NC(=S)NC(=O)c3cccc([N+](=O)[O-])c3)cc2)CC1	?	?	?	9%	?	?
CCCOc1nc2ccccc2nc1N1CCC(C(=O)Nc2cc(F)cc(F)c2)CC1	.	.	.	-27%	.	.
Cc1cccc(N2CCN(C(=O)c3ccc(S(=O)(=O)N(C)c4ccccc4)cc3)CC2)c1C	.	.	5.8µM*	-17%	4.6µM*	?
O=C(/C=C/c1ccc(Cl)cc1)c1ccc(Oc2ccccc2)cc1	.	.	.	7%	.	.
Cc1ccc(-n2ncc(C(=O)NCCCN3CCN(C)CC3)c2C2CCN(C(=O)OC(C)(C)C)CC2)c(C)c1	.	.	?	-34%	?	.
SMILES	VP16 counter	RORg inh	DT40 TDP1 CPT	12-LOX inh	DT40 TDP1 no CPT	ELG1 repair inh
CCOC(=O)N1CCC(NC(=O)c2cnn(-c3cccc(C)c3)c2-n2cccc2)CC1	.	.	16µM*	-28%	18µM*	.
COc1cccc(NC(=O)COC(=O)c2c(F)cccc2F)c1	-17%	-6%	-23%	21%	-23%	13%
COc1cc(/C=C/c2nc3ccccc3c(=O)[nH]2)cc(Br)c1O	-9%	6%	-4%	?	-5%	22%
CCn1cc(CNC(=O)c2cc(-c3ccccc3OC)nc3ccccc23)c(C)n1	6%	23%	?	-14%	15µM*	-18%
COC(=O)Cn1c(CN2CCN(c3ccccc3F)CC2)nc2c1c(=O)n(C)c(=O)n2C	.	.	5.8µM*	26%	8.2µM*	.
CC(=O)c1c(C)[nH]c(C(=O)OCc2ccc(F)cc2Cl)c1C	?	?	15µM*	6%	13µM*	9.2µM*
Cn1cc(C(=O)N/N=C/C(Br)=C\c2ccccc2)ccc1=O	4%	?	2.3µM*	0%	2.9µM*	0%
COc1cc2c3nnc(-c4ccccc4)c-3cn(Cc3ccc(F)cc3)c2cc1OC	-13%	-30%	8.2µM*	?	15µM*	-11%
CCNc1nc(NC(C)C)nc(SCCOC(=O)c2ccccc2)n1	2%	-3%	15µM*	-20%	?	2%
COc1cccc(C2(c3cccc(OC)c3)CC2C(=O)Nc2ccccc2Cl)c1 (stereo not drawn)	-6%	18%	?	-10%	23µM*	?
COC(=O)[C@@H](NC(=O)N(C1CCCCC1)C1CCCCC1)C(C)C	0%	-5%	11µM*	11%	13µM*	-4%
CCN(CC)C(=O)C1=C(C)N(Cc2ccccc2)C(=O)C(CC(=O)NCCCCc2ccccc2)C1 (stereo not drawn)	.	.	23µM*	16%	26µM*	.
Cc1cc(-c2cc(C(=O)NCc3ccccc3)on2)nc(S(C)(=O)=O)n1	?	5µM*	7.3µM*	0%	5.8µM*	?
CCn1cnc2cc(NC(=O)c3cccs3)ccc21	1%	-5%	-12%	6%	-2%	?

Bioassay records (PubChem BioAssay)
